# Assay outcomes from PubChem.
# TRPML1 inh = qHTS for Inhibitors of the Human Mucolipin Transient Receptor Potential 1 (TRPML1) | Mucolipin-1 (Homo sapiens), Q9GZU1 | TRPML1-inducible cells, Ca2+ dye fluorescence, FDSS; hits give low values; inhibition of EC80 agonist-evoked calcium signal | activity change, negative = inhibition, % (no concentration beside the values) | 390,000 compounds, 0.02% hits | AID 624415, 2012; in the data active = activity change below about -50%; inconclusive = between about -30% and that limit;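 also: stimulus is agonist 54-4 at its EC80 concentration; % is scaled to controls: 0 for no effect and ±100 for the full control effect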
#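 Calcium fluorescence in TRPML1-DL cells induced overnight with Tet: a 110 s read after compound pin addition, then a 110 s antagonist read after challenge with 54-4 at 4 uM final (EC80).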
# TRPV1 agonist = HTS Assay for Compounds that Act as Agonists of the Vanilloid Receptor 1; TRPV1-expressing cells, Fluo-8 calcium influx, agonist mode; Transient receptor potential cation channel subfamily V member 1 (Homo sapiens), Q8NER1; activation, % at 8.33 µM; 320,000 compounds, 0.19% hits; AID 540275, 2011; in the data active = activation above about 80%; inconclusive = between about 30% and that limit; also: 0% is about no effect
#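 Fluo-8 calcium influx in TRPV1-expressing cells, kinetic read (ex 480/em 520 nm). Compound added and read 3 min for agonist activity, followed by capsaicin at EC20 final and 2 min further read for enhancement.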
# TRPML1 ag = qHTS for Agonists of the Human Mucolipin Transient Receptor Potential 1 (TRPML1). AID 624414, 2012. 410,000 compounds, 0.12% hits. Mucolipin-1 (Homo sapiens), Q9GZU1. TRPML1-expressing cells, Ca2+ dye fluorescence, FDSS. activation, % (test concentration not listed); in the data active = activation above about 50%; inconclusive = mostly about 30% to 49%; also: 0% is about no effect
#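 Tetracycline-induced TRPML1-DL cells are seeded and incubated overnight before loading with a no-wash Ca2+ dye and quencher. Agonist activity is taken from the 110 s fluorescence read following compound pin-transfer on an FDSS, before EC80 54-4 challenge.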
# TRPV1 PAM = HTS Assay for Compounds that Act as Potentiators of the Vanilloid Receptor 1. Transient receptor potential cation channel subfamily V member 1 (Homo sapiens), Q8NER1. potentiation, % at 8.33 µM. 320,000 compounds, 0.02% hits. TRPV1-expressing cells, Fluo-8 calcium influx, capsaicin EC20 potentiation; in the data active = potentiation above about 80%; inconclusive = between about 30% and that limit; also: 0% is about no effect
#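 TRPV1-expressing cells were cultured overnight at 35.5C and loaded with Fluo-8 calcium dye for 40 to 90 min at room temperature. After a 10 s baseline, compound was added and calcium influx was read kinetically for 3 min (ex 480/em 520 nm).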
# * hit, by the source's call; u = inconclusive; x = no result given; ! = not confirmed by another sample. This is a sample that favours compounds with a hit; in the whole collection about 0.31% have one here.
SMILES,TRPML1 inh,TRPV1 agonist,TRPML1 ag,TRPV1 PAM
O=c1cc(N2CCCCC2)c(-c2ccccc2)nn1Cc1ccccc1,-8,81*,3,2
CCCN1CCN(C(=O)Nc2ccc(C(=O)OCC)cc2)CC1,-2,3,0,-8
Cc1cc(C(=O)NCCC2=CCCCC2)ccc1[N+](=O)[O-],10,83*,0,-22
COc1ccc2c(c1C)CCC(C)(C#N)C2=O (configuration not stated),-24,x,78*,x
Cc1ccc2c(/C=C/c3c[nH]c4ccccc34)ccnc2c1C,x,x,12,x
COc1ccc(CCNC(=S)NCc2ccc(Cl)c(Cl)c2)cc1OC,17,81*,1,-1
O=C(C[N+]12CCCc3cccc(c31)CCC2)c1ccc2ccccc2c1,x,x,0,x
COc1cccc2c1C(=O)/C(=C/c1ccc(N(C)C)cc1)C2,x,x,0,x
CCN(CC)c1ccc2cc(C(N)=O)c(=N)oc2c1,-7,u,56*,-11
Cc1ccccc1-c1ccc(/C=C2/SC(N3CCOCC3)=NC2=O)o1,-3,84*,1,-2
CC1CCN(S(=O)(=O)c2ccc(Cl)cc2)CC1,-9,0,0,-17
CCCN1CNc2c(c(=O)[nH]c(=S)n2CCc2ccccc2OC)C1,x,x,-1,x
N#C/C(=C/c1ccc(N2CCCCC2)o1)C(=O)Nc1ccc(Cl)cc1,-11,u,61*,10
Cc1nn2c(=O)cc(COC(=O)c3ccccc3NC(=O)C(C)C)nc2s1,23,x,2,x
CC(C)c1ccc(CNNC(=O)c2ccccc2)cc1,19,83*,0,-7
COc1ccc(C2C(C(=O)c3cccs3)=C(O)C(=O)N2c2nnc(C)s2)cc1OC (configuration not stated),-11,28,20,-22
CC(C)(C)n1ncc2c(=O)n(Cc3ccc(Cl)cc3F)cnc21,1,x,2,x
CC(C)(C)c1ccc(S(=O)(=O)N2CCN(C3CCCC3)CC2)cc1,2,2,0,8
O=C(NCCC1=CCCCC1)c1ccc([N+](=O)[O-])cc1,17,89*,2,-20
O=C(Nc1ccc(C(F)(F)F)cc1)c1ccc2ncsc2c1,19,90*,0,9
Cc1ccc(-c2noc(-c3ccccc3NC(=O)C3CC(=O)N(c4ccc(C)cc4)C3)n2)cc1 (configuration not stated),-11,x,0,x
COc1ccc(NC(=O)/C(C#N)=C\c2ccc(N3CCOCC3)o2)cc1,2,u,65*,-11
CC(C)CC1Nc2ncnc(N3CCCCC3)c2N(Cc2ccc(Br)cc2)C1=O (configuration not stated),13,82*,1,1
CCCCOc1ccc(C(=O)Nc2cccc(-n3cnnn3)c2)cc1OC,-1,89*,-1,-23
COc1ccc2nc(NC(=O)c3ccc(-n4nc(C)cc4C)cc3)sc2c1,9,-4,68*,-5
SMILES,TRPML1 inh,TRPV1 agonist,TRPML1 ag,TRPV1 PAM
CC(C)C[C@@H](CN=[N+]=[N-])N1CCN(CCc2ccccc2)CCC1=O,x,x,0,x
CC(C)(C)OC(=O)CNC(=O)c1[nH]cnc1C(=O)N[C@@H](Cc1ccccc1)C(=O)OC(C)(C)C,32,82*,1,-20
CN(C)c1ccc(N=Nc2ccc(/C=C/c3ccnc4ccccc34)cc2)cc1,x,x,124*,x
CCOC(=O)c1ccc(NC(=O)N2CCN(Cc3cccc(F)c3)CC2)cc1,-5,81*,2,9
COc1ccc(C(=O)Nc2cc3c4c(c2)CC(=O)N4CCC3)cc1,u,1,55*,-15
CN(C)c1ccc(/C=C/c2ccc3cc(N(C)C)ccc3n2)cc1,x,x,9,x
CSCCC(c1nnnn1-c1c(C)cccc1C)N1CCN(C/C=C/c2ccccc2)CC1 (configuration not stated),x,x,69*,x
CC(C)(C)n1ncc2c(=O)n(Cc3ccc(Cl)c(OC(F)(F)F)c3)cnc21,10,x,5,x
CC(=O)Oc1ccc2c(c1)Oc1cc(OC(C)=O)ccc1C21OC(=O)c2ccccc21,-21,140*,113*,12
CCOCCc1nn2c(=O)cc(COC(=O)c3ccccc3NC(=O)C3CCCCC3)nc2s1,-6,x,2,x
CCOC(=O)c1[nH]c(C)c(C(=O)c2ccc(C)cc2)c1C,1,90*,2,0
CC(Oc1ccc(Cl)cc1)C(=O)Nc1ccccc1N1CCOCC1 (configuration not stated),-5,x,74*,x
CCCCS(=O)(=O)CC(O)CSc1nc(-c2ccc(C)cc2)cc(-c2ccccc2)c1C#N (configuration not stated),-9,x,0,x
Cc1ccc(CC#N)c(-c2c(CC#N)ccc(C)c2C)c1C,-16,x,78*,x
COc1ccc(NC(=O)c2ccc3ncsc3c2)c2ccccc12,10,88*,1,3
CSCCNC(=O)c1ccc2nc(C3CCCCC3)oc2c1,22,92*,-1,1
Cc1oc(-c2cccs2)nc1CS(=O)CC(=O)NCCc1ccccc1 (configuration not stated),3,87*,0,-8
COc1cc(/C=C/C(=O)c2ccc3c(c2)OCO3)cc(Cl)c1O,2,u,56*,0
Cc1nc(N2CCCCC2)c2c(C)c(C(=O)Nc3cccc(C(F)(F)F)c3)sc2n1,20,-15,1,26
CN(C)c1ccc(N=Nc2ccnc3ccccc23)cc1,x,x,-1,x
Cc1ccc2oc(C(=O)NCC3CCOCC3)c(C)c2c1,-19,84*,0,-12
O=C(CCNC(=O)c1ccc([N+](=O)[O-])cc1)NCCC1=CCCCC1,5,1,0,0
COc1ccc(C(=O)Nc2cc3c4c(c2)CC(=O)N4CCC3)c(OC)c1,1,7,0,-5
COc1cc2c(NC3CCN(C)CC3)nc(N3CCCN(C)CC3)nc2cc1OCC1CCCCN1 (configuration not stated),x,x,0,x
COc1cccc(NC(=O)NCCc2ccc(Cl)cc2)c1,0,u,0,-8
SMILES,TRPML1 inh,TRPV1 agonist,TRPML1 ag,TRPV1 PAM
CCOC(=O)C(/C=C(\C#N)C(=O)OCC)=C(/N)N1CCN(c2ccc(Cl)cc2)CC1,-10,-1,69*,10
N#CC1=C(N)OC2=C(CC/C2=C\c2ccccc2)C1c1ccccc1 (configuration not stated),-8,3,55*,-7
CN(C)c1ccc(C(=O)/C=C/c2cccnc2)cc1,x,-2,x,27
CCn1ccc2c(OCC(=O)Nc3ccccc3C(F)(F)F)cccc2c1=O,10,x,1,x
Cc1ccnc2c(N)cccc12,x,x,0,x
Cc1ccc(-n2nc(C(=O)Nc3cccc(C#N)c3)c3c4ccccc4n(C)c3c2=O)cc1,-5,x,1,x
O=S(=O)(NCCc1csc2nc(-c3ccc(F)cc3)nn12)c1ccc(Oc2ccccc2)cc1,27,x,4,x
CSC1=NSC2=NC(=O)/C(=C/c3coc4ccc(O)cc4c3=O)C(=N)N12,4,22,67*,8
